Where a name gives a salt, the structure may show the parent alone.
Legend:
Settings in all cases: 20 µM
[1] = system: Salmonella enterica typhimurium; experiment: growth AUC normalised to DMSO control (fraction of control); higher = less growth inhibition, active = hit call of the paper
Method in brief: (§1)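 Three biological replicates were carried out, with OD578 read hourly for 24 h. Before inoculation at a starting OD578 of 0.01, pathogens were passaged anaerobically twice; plates were pre-reduced mGAM containing 20 μM compound and 1% DMSO, sealed with breathable membranes, and the Haemophilus parainfluenzae medium carried added hemin and NAD. Area under each growth curve was calculated by the trapezoidal rule up to the exponential-to-stationary transition and normalised to DMSO controls on the same plate.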

Shigella flexneri = experiment: as above
Method in brief: as §1

Vibrio cholerae = experiment: as above
Method in brief: as §1

[2] = system: Yersinia pseudotuberculosis; experiment: as above
Method in brief: as §1

P. vulgatus RND KO = experiment: growth AUC normalised to DMSO control (median) (fraction of control); higher = less growth inhibition, active = hit call of the paper
Method in brief: (§2)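 Strains were passaged twice overnight without oxygen, then grown in mGAM in 96-well plates with each approved-drug library compound at 20 μM and 1% DMSO, starting at OD578 0.01. OD578 was read hourly for 24 h inside an anaerobic incubator. Curves were truncated at entry into stationary phase, and the trapezoidal-rule area under the curve was normalised to same-plate vehicle wells. The value is the median across three biological replicates.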

P. vulgatus WT = experiment: as above
Method in brief: as §2

[3] = system: S. enterica typhimurium WT; experiment: as above
Method in brief: as §2

[4] = system: S. enterica typhimurium tolC KO; experiment: as above
Method in brief: as §2

Measured: growth AUC normalised to DMSO control
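For growth AUC normalised to DMSO control (median) in this document: active when median AUC fell below 0.1.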

c1ccc(CC2=NCCN2)cc1 [Tolazoline hydrochloride]
inactive: [1] 1.01 | Shigella flexneri 1.02 | Vibrio cholerae 1.02 | [2] 1.01 | P. vulgatus RND KO 1.02 | P. vulgatus WT 1.07 | [3] 0.987 | [4] 1.01

CCc1cccc2c3c([nH]c12)C(CC)(CC(=O)O)OCC3 (stereo not given) [Etodolac]
inactive: [1] 1.01 | Shigella flexneri 1.06 | Vibrio cholerae 1.06 | [2] 1.02 | P. vulgatus RND KO 0.99 | P. vulgatus WT 1.01 | [3] 1.02 | [4] 1.02

CC(CNC1CCCCC1)OC(=O)c1ccccc1 (stereo not given) [Hexylcaine hydrochloride]
inactive: [1] 0.993 | Shigella flexneri 0.97 | Vibrio cholerae 0.996 | [2] 0.986 | P. vulgatus RND KO 1 | P. vulgatus WT 1.01 | [3] 0.995 | [4] 0.992

CCCC1C(=O)N2C(N(C)C)=Nc3ccc(C)cc3N2C1=O (stereo not given) [Azapropazone]
inactive: [1] 0.983 | Shigella flexneri 0.96 | Vibrio cholerae 0.958 | [2] 0.964 | P. vulgatus RND KO 0.993 | P. vulgatus WT 1 | [3] 1 | [4] 0.995

COc1cc(C(=O)NCc2ccc(OCCN(C)C)cc2)cc(OC)c1OC [Trimethobenzamide hydrochloride]
inactive: [1] 1.02 | Shigella flexneri 1.01 | Vibrio cholerae 1.05 | [2] 1.02 | P. vulgatus RND KO 1.02 | P. vulgatus WT 1.05 | [3] 0.999 | [4] 1.01

CN(Cc1ccc(C(C)(C)C)cc1)Cc1cccc2ccccc12 [Butenafine hydrochloride]
inactive: [1] 0.974 | Shigella flexneri 0.968 | Vibrio cholerae 0.926 | [2] 0.99 | P. vulgatus RND KO 0.967 | P. vulgatus WT 0.96 | [3] 0.995 | [4] 0.957

COc1c(N2CCNC(C)C2)c(F)cc2c(=O)c(C(=O)O)cn(C3CC3)c12 (stereo not given) [Gatifloxacin]
active: [1] 0.0102 | Shigella flexneri 0.0167 | Vibrio cholerae 0.0355 | [2] 0.0287 | P. vulgatus RND KO 0.0163 | P. vulgatus WT 0.0109 | [3] 0.0104 | [4] 0.0044

CC[C@@H]1C(=O)OC[C@@H]1Cc1cncn1C [Pilocarpine nitrate]
inactive: [1] 0.995 | Shigella flexneri 1 | Vibrio cholerae 0.998 | [2] 1.04 | P. vulgatus RND KO 0.982 | P. vulgatus WT 0.998 | [3] 1 | [4] 1

CCN1CCC[C@H]1CNC(=O)c1c(OC)ccc(Br)c1OC [Remoxipride hydrochloride]
inactive: [1] 1.01 | Shigella flexneri 1.04 | Vibrio cholerae 1.03 | [2] 1.01 | P. vulgatus RND KO 1.03 | P. vulgatus WT 1.06 | [3] 1.01 | [4] 1.01

CC(C)NC[C@@H](O)COc1ccc(CC(N)=O)cc1 [(R,+) Atenolol]
inactive: [1] 1.01 | Shigella flexneri 1.06 | Vibrio cholerae 1.07 | [2] 1.02 | P. vulgatus RND KO 1.04 | P. vulgatus WT 1.01 | [3] 1.02 | [4] 0.986

COc1cc(Cc2cnc(N)nc2N)cc(OC)c1OC [Trimethoprim]
inactive: P. vulgatus RND KO 0.45 | P. vulgatus WT 0.259 | [3] 0.147 | [4] 0.132
active: [1] 0.197 | Shigella flexneri 0.0632 | Vibrio cholerae 0.0115 | [2] 0.157

CC(C)(O/N=C(\C(=O)N[C@@H]1C(=O)N2C(C(=O)[O-])=C(C[n+]3ccccc3)CS[C@H]12)c1csc(N)n1)C(=O)O [Ceftazidime pentahydrate]
active: [1] 0.016 | Shigella flexneri 0.0524 | Vibrio cholerae 0.494 | [2] 0.186 | P. vulgatus RND KO 0.0283 | P. vulgatus WT 0.0233 | [4] 0.0609
inactive: [3] 0.214

Cn1c(=O)c2c(ncn2CC(O)CO)n(C)c1=O (stereo not given) [Diprophylline]
inactive: [1] 0.986 | Shigella flexneri 0.996 | Vibrio cholerae 0.971 | [2] 1 | P. vulgatus RND KO 1 | P. vulgatus WT 0.989 | [3] 0.991 | [4] 0.998

N/C(=N\C(=O)c1nc(Cl)c(N)nc1N)NCc1ccccc1 [Benzamil hydrochloride]
inactive: [1] 0.972 | Shigella flexneri 0.986 | Vibrio cholerae 0.99 | [2] 0.998 | P. vulgatus RND KO 0.996 | P. vulgatus WT 0.991 | [3] 0.998 | [4] 0.984

CC(C(=O)O)c1ccc(C(=O)c2ccccc2)s1 (stereo not given) [Tiaprofenic acid]
inactive: [1] 1 | Shigella flexneri 1.01 | Vibrio cholerae 0.978 | [2] 1.01 | P. vulgatus RND KO 1.02 | P. vulgatus WT 1.05 | [3] 1 | [4] 0.992

COc1ccc2c(c1)c(CC(=O)OCC(=O)O)c(C)n2C(=O)c1ccc(Cl)cc1 [Acemetacin]
inactive: [1] 0.979 | Shigella flexneri 0.965 | Vibrio cholerae 0.985 | [2] 0.985 | P. vulgatus RND KO 0.855 | P. vulgatus WT 0.866 | [3] 0.993 | [4] 0.969

CCN(CC)CCOC(=O)C1(c2ccc([N+](=O)[O-])cc2)CCCC1 [Nitrocaramiphen hydrochloride]
inactive: [1] 0.993 | Shigella flexneri 0.993 | Vibrio cholerae 0.974 | [2] 0.996 | P. vulgatus RND KO 1.03 | P. vulgatus WT 1.05 | [3] 1 | [4] 1

CN1C2CCCC1CC(NC(=O)c1nn(C)c3ccccc13)C2 (stereo not given) [Granisetron]
inactive: [1] 1 | Shigella flexneri 1.02 | Vibrio cholerae 1.01 | [2] 1 | P. vulgatus RND KO 1 | P. vulgatus WT 0.987 | [3] 0.982 | [4] 1

CCN(CC)C(=O)Nc1ccc(OCC(O)CNC(C)(C)C)c(C(C)=O)c1 (stereo not given) [Celiprolol hydrochloride]
inactive: [1] 0.995 | Shigella flexneri 0.992 | Vibrio cholerae 0.99 | [2] 1.01 | P. vulgatus RND KO 0.997 | P. vulgatus WT 1.01 | [3] 0.994 | [4] 0.994

Clc1ccc(C(Cn2ccnc2)OCc2ccsc2Cl)c(Cl)c1 (stereo not given) [Tioconazole]
inactive: [1] 0.986 | Shigella flexneri 0.984 | Vibrio cholerae 0.909 | [2] 1.07 | P. vulgatus RND KO 0.932 | P. vulgatus WT 0.929 | [3] 1 | [4] 0.903

Cc1ncc([N+](=O)[O-])n1CC(C)O (stereo not given) [Secnidazole]
active: P. vulgatus RND KO 0.0215 | P. vulgatus WT 0.0204
inactive: [1] 0.996 | Shigella flexneri 0.953 | Vibrio cholerae 0.99 | [2] 1 | [3] 1.01 | [4] 1

CN(C)CCOc1ccc(/C(=C(/CCCl)c2ccccc2)c2ccccc2)cc1 [Toremifene]
inactive: [1] 1.01 | Shigella flexneri 1.05 | Vibrio cholerae 1.05 | [2] 1.06 | P. vulgatus RND KO 0.973 | P. vulgatus WT 1.01 | [3] 1.02 | [4] 0.983

CN(C(=O)C(Cl)Cl)c1ccc(OC(=O)c2ccco2)cc1 [Diloxanide furoate]
inactive: [1] 0.998 | Shigella flexneri 0.959 | Vibrio cholerae 0.97 | [2] 0.978 | P. vulgatus RND KO 0.988 | P. vulgatus WT 0.996 | [3] 0.995 | [4] 0.966

NS(=O)(=O)Cc1noc2ccccc12 [Zonisamide]
inactive: [1] 1.01 | Shigella flexneri 0.997 | Vibrio cholerae 0.997 | [2] 1 | P. vulgatus RND KO 1 | P. vulgatus WT 1 | [3] 0.998 | [4] 1.01

Cc1cccc(C)c1NC(=O)C(C)N (stereo not given) [Tocainide hydrochloride]
inactive: [1] 1 | Shigella flexneri 0.967 | Vibrio cholerae 1.01 | [2] 0.985 | P. vulgatus RND KO 1.02 | P. vulgatus WT 1.02 | [3] 0.999 | [4] 1

CCOC(=O)Nc1ccc2c(c1)N(C(=O)CCN1CCOCC1)c1ccccc1S2 [Moricizine hydrochloride]
inactive: [1] 1.01 | Shigella flexneri 0.997 | Vibrio cholerae 0.942 | [2] 1.01 | P. vulgatus RND KO 0.766 | P. vulgatus WT 0.638 | [3] 1.01 | [4] 0.957

CN(C)C(=O)C(CCN1CCC(O)(c2ccc(Cl)cc2)CC1)(c1ccccc1)c1ccccc1 [Loperamide hydrochloride]
inactive: [1] 0.997 | Shigella flexneri 0.972 | Vibrio cholerae 0.981 | [2] 0.988 | P. vulgatus RND KO 1 | P. vulgatus WT 1.01 | [3] 1 | [4] 0.987

CCOC(=O)/C=C(C)/C=C/C=C(C)/C=C/c1c(C)cc(OC)c(C)c1C [Etretinate]
inactive: [1] 1.01 | Shigella flexneri 1.03 | Vibrio cholerae 0.998 | [2] 1 | P. vulgatus RND KO 1.03 | P. vulgatus WT 1.06 | [3] 1 | [4] 0.991

CC(=O)SCC(Cc1ccccc1)C(=O)NCC(=O)OCc1ccccc1 (stereo not given) [Racecadotril]
inactive: [1] 1 | Shigella flexneri 1 | Vibrio cholerae 1 | [2] 1.01 | P. vulgatus RND KO 1.06 | P. vulgatus WT 1.05 | [3] 1 | [4] 0.963

C#C[C@]1(O)CC[C@H]2[C@@H]3CCC4=C(CCC(=O)C4)[C@H]3CC[C@@]21C [Norethynodrel]
inactive: [1] 1 | Shigella flexneri 1 | Vibrio cholerae 0.994 | [2] 0.992 | P. vulgatus RND KO 0.992 | P. vulgatus WT 1.01 | [3] 0.996 | [4] 0.993
